Screening results (PubChem BioAssay)
RE007 growth inh – less growth of the S. pombe RE007 Vpr strain; S. pombe RE007 Vpr strain, BacTiter-Glo ATP luminescence, 24 h; 0.21% of 360,000 active; Potency, µM (top dose mostly 92.2 µM), usual class: inhibitors; active = well fitted falling curve with a large enough effect; inconclusive = small, poorly fitted or top-dose-only effect; inactive = no such curve, though single readings can be large or run the other way; also: nearly all actives have a fitted effect of over 50% in size
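Fission yeast RE007 carrying one integrated HIV-1 vpr copy, seeded at OD 0.01 in PMG+AL medium with 23 nL pinned compound. Grown 24 h at 30 degrees; viability read by BacTiter-Glo luminescence after 5 min.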
TbPYK inhibitor – blocks Trypanosoma brucei pyruvate kinase. 0.12% of 410,000 active. Q57TT1. AID 624173. Potency, µM (doses to about 76.8 µM), hits mostly inhibitors. TbPYK enzyme, Kinase-Glo Plus ATP luminescence, 45 min; also: nearly all actives have a fitted effect of over 50% in size
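TbPYK + substrate in 50 mM TEA pH 7.2, 100 mM KCl, 10 mM MgCl2, 0.05% BSA, 0.01% Tween-20; cpd pinned; ADP 130 uM final; 45 min RT; Kinase-Glo Plus 10 min; luminescence endpoint.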
FBPA Giardia inh – blocks Giardia fructose-bisphosphate aldolase activity; purified Giardia FBPA; Potency, µM (titrated, usually from 59.6 µM), actives largely listed as inhibitors; 0.71% of 290,000 active; also: nearly all actives have a fitted effect of over 55% in size
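40 nM FBPA preincubated 10 min at RT with compound (up to 57.5 uM final), then substrate plus GAPDH/TPI/NAD/arsenate coupling and diaphorase/resazurin added. Fluorescence read after 20 min at RT, 525/598 nm.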
Shiga inhibitor – inhibitors of Shiga toxin in Vero cells | Vero cells, Shiga toxin protein synthesis inhibition reporter | inhibition, % at 38.7 µM | 9.2% of 290,000 active | AID 2315; in the data active = inhibition mostly above about 28%, no sharp cut-off; inactive = mostly below about 43%
CHX counter – counter-screen hit for Shiga toxin inhibitors, cycloheximide. cell reporter, cycloheximide protein synthesis inhibition counterscreen. max response, %. 12% of 300,000 active. AID 2314; in the data active = max response mostly above about 13%, no sharp cut-off; inactive = mostly below about 14%; also: read at 38.3 µM for the half of the compounds with a filed dose
LmPK inh – LmPK (Leishmania mexicana) enzyme inhibition; Potency, µM (highest dose often 57.5 µM), most hits filed as inhibitors; purified LmPK, Kinase-Glo ATP luminescence, 1 h; 0.37% of 290,000 active; Q27686
Target sequence (Q27686 whole entry, looked up): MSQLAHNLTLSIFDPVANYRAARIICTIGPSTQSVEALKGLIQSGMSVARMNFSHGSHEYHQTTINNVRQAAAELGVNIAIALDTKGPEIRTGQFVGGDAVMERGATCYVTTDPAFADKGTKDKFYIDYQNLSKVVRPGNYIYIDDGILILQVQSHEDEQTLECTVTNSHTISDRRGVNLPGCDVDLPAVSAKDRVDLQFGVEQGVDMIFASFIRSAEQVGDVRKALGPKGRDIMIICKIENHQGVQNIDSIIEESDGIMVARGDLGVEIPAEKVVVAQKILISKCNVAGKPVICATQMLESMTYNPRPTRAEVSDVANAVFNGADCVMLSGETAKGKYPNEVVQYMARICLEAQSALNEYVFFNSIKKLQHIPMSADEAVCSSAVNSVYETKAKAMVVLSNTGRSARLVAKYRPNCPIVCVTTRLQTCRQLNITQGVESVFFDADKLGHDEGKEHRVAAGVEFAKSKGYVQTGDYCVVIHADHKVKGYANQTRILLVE
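ATP generated from ADP (0.1 mM) and PEP (0.5 mM) by 0.1 nM LmPK over 1 h at room temperature (pH 7.2 imidazole buffer) was detected by coupled luciferase luminescence. Values were normalized to uninhibited and no-enzyme wells.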
A number is an active result. This is one part of a sample in which hits are shown more often than they occur. Unless noted, calls follow the shape of the dose curve; as a rule, active = well fitted curve in the direction sought with a large enough effect; inconclusive = small, poorly fitted or top-dose-only effect, or another doubt; inactive = no such curve, though single readings can be large; an effect the other way counts as inactive or inconclusive.

`COc1cc2c(cc1OC)C(COc1ccc(C(C)C)cc1)N(C(=O)c1ccc(S(=O)(=O)N3CCCC3)cc1)CC2` (centres undefined) gave TbPYK inhibitor inactive.
Screening CCC(=O)Nc1ccccc1-c1nc2ccccc2n(CC(=O)c2ccc(Cl)cc2)c1=O returned TbPYK inhibitor inactive.
CCC(=O)Nc1ccc2oc(-c3cccnc3)nc2c1 was read as RE007 growth inh inactive, TbPYK inhibitor inactive, FBPA Giardia inh inactive, Shiga inhibitor 47.5, CHX counter 34.7 and LmPK inh inactive.
Fc1ccc(-[n+]2nc(Nc3ccccc3)sc2-c2c3ccccc3cc3ccccc23)cc1 was read as RE007 growth inh inactive, TbPYK inhibitor inactive, FBPA Giardia inh 22µM, Shiga inhibitor 41, CHX counter 32 and LmPK inh inactive.
`Cc1ccc(C(=O)NCCN2CCOCC2)c(Cl)c1` gave RE007 growth inh inactive, TbPYK inhibitor inactive, FBPA Giardia inh inactive, Shiga inhibitor 28, CHX counter 13 and LmPK inh inactive.
COc1ccc(-n2nc([N+](=O)[O-])c(=NCCc3ccc(OC)c(OC)c3)n2O)cc1 was read as RE007 growth inh inactive, TbPYK inhibitor inactive, FBPA Giardia inh inactive, Shiga inhibitor inactive, CHX counter inactive and LmPK inh inactive.
`C/C=C/C=C/C(=O)Nc1nccs1` gave RE007 growth inh inactive, TbPYK inhibitor inactive, FBPA Giardia inh inactive, Shiga inhibitor inactive, CHX counter 17 and LmPK inh inactive.
Screening CCCCNC(=O)Nc1ccc(C2SCCS2)cc1 returned RE007 growth inh inactive, TbPYK inhibitor inactive, FBPA Giardia inh inactive, Shiga inhibitor 86, CHX counter 47 and LmPK inh inactive.
Screening CC(C)(C)c1ccc(-c2conc2N)cc1 returned RE007 growth inh inactive, TbPYK inhibitor inactive, FBPA Giardia inh inactive, Shiga inhibitor 111, CHX counter 48 and LmPK inh inactive.
`COc1ccc(-c2nnc(SCC(=O)N3CCCC3)o2)c(OC)c1` gave RE007 growth inh inactive, TbPYK inhibitor inactive, Shiga inhibitor 46.4, CHX counter inactive and LmPK inh inactive.
`CCOc1ccc(/C(O)=C2/C(=O)C(=O)N(CCN(CC)CC)C2c2ccco2)cc1` (centres undefined) gave RE007 growth inh inactive, TbPYK inhibitor inactive, FBPA Giardia inh inactive, Shiga inhibitor inactive, CHX counter inactive and LmPK inh inactive.
Screening COc1ccccc1NC(=O)Nc1ccc2c(c1)CCC2 returned RE007 growth inh inactive, TbPYK inhibitor inactive, Shiga inhibitor 65, CHX counter 53 and LmPK inh inactive.
O=C(CCn1cnc2ccccc2c1=O)Nc1ccc2c(c1)OCCO2 was read as RE007 growth inh inactive, TbPYK inhibitor inactive, FBPA Giardia inh inactive, Shiga inhibitor 73, CHX counter 14 and LmPK inh inactive.
Screening C/C(=N\NC(=O)c1csc(C)c1C)c1ccc(Cl)s1 returned RE007 growth inh inactive, TbPYK inhibitor inactive, FBPA Giardia inh inactive, Shiga inhibitor 72, CHX counter 33 and LmPK inh inactive.
Screening Cc1ccc(-n2c(C)cc(C=C3C(=O)N(C)C(=O)N(C)C3=O)c2C)cc1 returned RE007 growth inh inactive and TbPYK inhibitor inactive.
Screening COc1ccc(-n2nc(C(=O)NCC(=O)N3CCN(Cc4ccccc4)CC3)c3ccccc3c2=O)cc1OC returned RE007 growth inh inactive, TbPYK inhibitor inactive, FBPA Giardia inh inactive, Shiga inhibitor inactive, CHX counter inactive and LmPK inh inactive.
For O=C(Nc1cccc(O)c1)c1noc2c1CCCCC2 the results were RE007 growth inh inactive, TbPYK inhibitor inactive, FBPA Giardia inh inactive, Shiga inhibitor inactive, CHX counter inactive and LmPK inh 11µM.
COc1ccc2c(c1)sc1ncc(C(=O)NCc3ccc(OC(C)C)cc3)c(=O)n12 was read as TbPYK inhibitor inactive.
For O=C(OCc1nnc(-c2ccccc2Br)o1)c1ccco1 the results were RE007 growth inh inactive and TbPYK inhibitor inactive.
`Cc1ccc(OCCNC(=O)c2cccc(C)c2)cc1` gave RE007 growth inh inactive, TbPYK inhibitor inactive, FBPA Giardia inh inactive, Shiga inhibitor inactive, CHX counter inactive and LmPK inh inactive.
For CC(Nc1nc(-c2ccc3c(c2)NC(=O)CO3)cs1)c1ccccc1 (centres undefined) the results were RE007 growth inh inactive, TbPYK inhibitor inactive, FBPA Giardia inh inactive, Shiga inhibitor inactive, CHX counter 18.3 and LmPK inh inactive.
`COC(=O)/C(Cc1cc(Br)c(OC)c(Br)c1O)=N/O` gave FBPA Giardia inh inactive.
For Cc1cc(NCCCn2ccnc2)n2nc(C)c(-c3ccccc3)c2n1 the results were RE007 growth inh inactive, TbPYK inhibitor inactive, FBPA Giardia inh inactive, Shiga inhibitor inactive, CHX counter 44 and LmPK inh inactive.
`CCOc1ccc(S(=O)(=O)NNC(=O)c2cc3ccccc3o2)cc1` gave RE007 growth inh inactive, TbPYK inhibitor inactive, FBPA Giardia inh inactive, Shiga inhibitor inactive, CHX counter inactive and LmPK inh inactive.
CCN(CC)c1ccc(/C=C/C(=O)c2ccc(Br)cc2)cc1 was read as RE007 growth inh inactive, TbPYK inhibitor inactive, FBPA Giardia inh inactive, Shiga inhibitor inactive, CHX counter 14 and LmPK inh inactive.
For CC1CCCN(c2ncnc3c2cnn3-c2ccccc2)C1 (centres undefined) the results were RE007 growth inh inactive, TbPYK inhibitor inactive, FBPA Giardia inh inactive, Shiga inhibitor inactive, CHX counter 19.5 and LmPK inh inactive.
Screening O=C(NCC1CC1)c1ccc2c3n(nc2c1)-c1ccccc1CO3 returned RE007 growth inh inactive, TbPYK inhibitor inconclusive, FBPA Giardia inh inactive, Shiga inhibitor 92, CHX counter 30 and LmPK inh 14µM.
For O=C(Nc1ccccc1C(F)(F)F)N1CCCCCC1 the results were RE007 growth inh inactive, TbPYK inhibitor inactive, FBPA Giardia inh inactive, Shiga inhibitor 35, CHX counter 9.6 and LmPK inh inactive.
`COc1ccc(C2CC(=O)N3CN(c4ccc(C)c(Cl)c4)CSC3=C2C#N)cc1OC` (centres undefined) gave RE007 growth inh inactive, TbPYK inhibitor inconclusive, FBPA Giardia inh 5µM, Shiga inhibitor inactive, CHX counter inactive and LmPK inh inactive.
O=C(NC1CCCC1)c1cccc(Cl)c1 was read as RE007 growth inh inactive, TbPYK inhibitor inactive, FBPA Giardia inh inactive, Shiga inhibitor inactive, CHX counter inactive and LmPK inh inactive.
`O=[N+]([O-])c1cccc(N/N=C/c2cccc3ccccc23)c1` gave RE007 growth inh inactive, TbPYK inhibitor inactive, FBPA Giardia inh inactive, Shiga inhibitor 42.2, CHX counter 29.8 and LmPK inh inactive.
`O=C1CC(c2nc(-c3ccc(Cl)cc3)no2)CN1c1ccc2c(c1)OCCO2` (centres undefined) gave TbPYK inhibitor inactive.
`N#CCC(=O)N/N=C/c1cn(Cc2ccc(Cl)c(Cl)c2)c2ccccc12` gave RE007 growth inh inactive, TbPYK inhibitor inactive, FBPA Giardia inh inactive, Shiga inhibitor inactive, CHX counter inactive and LmPK inh inactive.
